This passage reports outcome results from PubChem BioAssay AID743395 (Broad Institute, 2014).

SMILES strings stand for the structures. About 480 (40%) of roughly 1,200 compounds were called active. No rule for the calls is given here. So high a share suggests a set chosen from earlier hits. A selection follows. Entries that show only a call come without a potency. Potency and affinity values are given separately.

The test can be described thus: viability loss in human hepatoma cells – cell-based, CellTiter-Glo luminescence, cherry-pick, set 2, cytotoxicity control, dose response (AID 743395). The note with it: HepG2 viability, CellTiter-Glo ATP luminescence, 72 h; series mostly up to 26 µM. In general terms: ATP-based viability assays read luminescence as a measure of living cells.
`COc1ccc(OC)c(N/C(N)=N/c2nc(C)cc(C)n2)c1`: the molecule was called inactive. Regarding `COc1cc(C(O)CO)ccc1OS(=O)(=O)O` (stereo unspecified), the result was inactive.

Regarding `COc1ccc2c(c1OC)OCC2C` (stereo unspecified), the molecule was called inactive.

For the molecule `Cc1cc(C)nc(N(C#N)Cc2cccc(Cl)c2)n1`, the result was inactive. To `CCOc1ccc(C(=O)NCC(=O)NNC(=O)c2cc(C)oc2C)cc1OCC` belongs “inactive”; to `Cc1cccc(C(=O)OCC(=O)NC(C)C2CC3CCC2C3)c1O` (stereo unspecified), “inactive”. `Cc1ccc(-n2cc(-c3ccccc3)c3c(N4CCOCC4)ncnc32)cc1`: the call was inactive. Turning to `O=C(C(Cc1ccccc1)n1cccc1)N1CCCCC1` (stereo unspecified), the outcome was inactive. Take `CC(C)(C)C1COc2ccccc2N1C(=O)c1cccc(Cl)c1` (stereo unspecified): the outcome was inactive.

Consider `C/C=C/c1ccc2c(c1)O[C@@H](CN(C)C(=O)Nc1cccc(F)c1)[C@H](C)CN([C@H](C)CO)S2(=O)=O`, for which the result was inactive. For the molecule `Cc1cc2c(s1)Nc1ccccc1N=C2N1CCN(C)CC1`, the molecule was classed as inactive. Regarding `CCN[C@H]1CN(CCCOC)S(=O)(=O)c2sc(S(N)(=O)=O)cc21`, the result was inactive. To `O=C(c1ccc2ccccc2c1)N1CCN(Cc2ccccc2)CC1` belongs “inactive”. As to `Cc1cccc(N2CCN(C(=O)c3c(-c4ccccc4Cl)noc3C)CC2)c1C`, the molecule was classed as inactive. To `NC1(C(=O)O)CC1` belongs “inactive”.

With `O=c1cnc2ccccc2n1CC1CCCCC1`, the molecule was called inactive. To `Cc1cc(C)c(/C=C2\C(=O)Nc3ccccc32)[nH]1` belongs “inactive”. To `Cc1cccc(N(C)S(=O)(=O)c2ccc(-c3cc(C)no3)s2)c1` belongs “inactive”; to `CC(OC(=O)c1cccs1)C(=O)NC1CCCCC1C` (stereo unspecified), “inactive”.

Consider `Cc1cc(C(=O)N/N=C/c2ccc([N+](=O)[O-])cc2)c2ccccc2n1`, for which the result was inactive.

Turning to `CN(C)c1ccc2c(c1)[C@@H]1C[C@@H](CC(=O)NCc3ccc(Oc4ccccc4)cc3)O[C@H](CO)[C@@H]1O2`, the molecule was classed as inactive. As to `CCN(CC(=O)Nc1cc(Cl)ccc1-n1cncn1)Cc1nc2ccccc2c(=O)[nH]1`, the molecule was classed as inactive. To `Cc1cc(C(=O)N2CC=C(c3ccccc3)CC2)c2ccccc2n1` belongs “inactive”; to `CCN(C(=O)COC(=O)c1cc2c(s1)CCCC2)c1c(N)n(Cc2ccccc2)c(=O)[nH]c1=O`, “inactive”; to `O=S(=O)(Nc1ccc(F)cc1Cl)c1ccc(-c2cnc(C3CC3)o2)cc1`, “inactive”. Turning to `COc1ccccc1NS(=O)(=O)c1cc(-c2cnc(C3CC3)o2)ccc1C`, the call was inactive. As for `CC(C)c1cccc(-c2csc(C(O)c3ccco3)n2)c1` (stereo unspecified), the molecule was called inactive. Take `COc1ccc(OC)c(-c2nnc3n2N=C(c2ccc(OC)c(OC)c2)CS3)c1`: the molecule was called inactive.

Take `Cc1cc(N2CCCC2)c(F)cc1/C=C\[N+](=O)[O-]`: the molecule was called inactive. To `NS(=O)(=O)c1ccc2nc(NC(=O)c3ccc4c(c3)OCCO4)sc2c1` belongs “inactive”. Regarding `C/C=C/c1ccc([C@@H]2[C@H](CO)N(CC3CC3)[C@H]2CNC(=O)c2ccccc2)cc1`, the outcome was inactive. `CCOc1ccc(S(=O)(=O)N2CCCCC2)cc1NC(=O)c1ccccc1`: the outcome was inactive. To `COc1ccc(-c2nc(-c3cccc(C)c3)no2)cc1OC` belongs “inactive”.

In the case of `Nc1ccc(S(=O)(=O)Nc2cnc3ccccc3n2)cc1`, the result was inactive. In the case of `COc1ccc(S(=O)(=O)Cc2ccc(C(=O)N3CCN(c4cccc(C)c4)C(C)C3)o2)cc1` (stereo unspecified), the outcome was inactive. Under `Cc1ccccc1OCC(=O)OCC(=O)NCCc1ccccc1` stands “inactive”; under `COC(=O)C[C@@H]1CC[C@@H]2[C@H](COc3ccc(NC(=O)c4cc(C)on4)cc3C(=O)N2C)O1`, “inactive”. Take `CC(=O)N1Cc2cc(C(=O)NCC(F)(F)F)nc(-c3cccc(-c4cccnc4)c3)c2[C@@H]1CCO`: the outcome was inactive. Turning to `CN(Cc1c(F)cccc1Cl)C(=O)c1ccc(NC(=O)CC2SC(N3CCCCC3)=NC2=O)cc1` (stereo unspecified), the outcome was inactive.

Regarding `Cc1noc(NS(=O)(=O)c2ccc(N/C=C\C(=O)c3ccccc3)cc2)c1C`, the outcome was inactive.

`COc1cc(OC)cc(C(=O)NC(=S)Nc2ccc3oc(=O)ccc3c2)c1`: the call was inactive. As to `O=C(c1[nH]ncc1-c1ccc(Cl)cc1)C1CO1` (stereo unspecified), the result was inactive. To `Cc1cc2nnc(SCC(=O)NCc3ccco3)n2c2ccccc12` belongs “inactive”. To `S=C(NCc1ccco1)NCC1CCCO1` (stereo unspecified) belongs “inactive”; to `CCCCC1(C2CCCC2)NC(=O)NC1=O` (stereo unspecified), “inactive”. Under `CNS(=O)(=O)c1cccc(C(=O)OCC(=O)c2cc(C)n(CC3CCCO3)c2C)c1` (stereo unspecified) stands “inactive”; under `O=Cc1ccccc1OCc1ccc2c(c1)OCO2`, “inactive”; under `CCOC1=C2[C@@H](CN(S(=O)(=O)c3ccc(C)cc3)[C@H]2c2ccc(Cl)cc2)[C@H]2C(=O)N(c3ccccc3)C(=O)[C@H]2C1`, “inactive”.

`COc1cc(C(=O)c2cocc2C(=O)c2ccc3c(c2)OCO3)cc(OC)c1OC`: the call was inactive. Under `COc1ccc(N(C)S(=O)(=O)c2cccc(C(=O)NCC3CCCCC3)c2)cc1` stands “inactive”; under `COCCNC(=O)C1CCCN(C(=O)c2ccc3sccc3c2)CC1` (stereo unspecified), “inactive”; under `COc1ccc2c3c(n(C)c2c1)[C@H](CO)NCC31CCN(Cc2cc(-c3ccccc3)on2)CC1`, “inactive”. Under `COCC(=O)N1C[C@@H]2[C@H](c3ccccc31)[C@H](CO)N2Cc1ccc(OC)cc1` stands “inactive”; under `COc1ccc2c3c([nH]c2c1)[C@H](CO)N(C(=O)Nc1ccc(F)cc1)CC31CCN(S(=O)(=O)c2ccccc2)CC1`, “inactive”.

On to `CCCNC(=O)N1CC2(CN(CC3CCCCC3)C2)c2c(n(C)c3cc(OC)ccc23)[C@H]1CO`, for which the molecule was called inactive. As to `COc1ccc2c(c1)[nH]c1c(=O)n(/N=C/c3ccc(OC)c(CN4CCCC4)c3)cnc12`, the result was inactive. Under `Cc1sc(NC(=S)NC(=O)CCc2ccccc2)c(C(N)=O)c1C` stands “inactive”; under `COCCNC(=O)NC12CC3(C)CC(C)(CC(C)(C3)C1)C2`, “inactive”. To `COc1ccccc1C(=O)Nc1onc(C)c1C#N` belongs “inactive”; to `COc1cccc(N2CCN(C(=O)c3ccc(CS(=O)c4ccc(Cl)cc4)o3)CC2)c1` (stereo unspecified), “inactive”; to `COc1cccc(CNC(=O)CSc2nc3ccc(C)cc3[nH]2)c1`, “inactive”. Turning to `CC(C)(C)c1csc(NC(=O)Cc2cccs2)n1`, the call was inactive. For the molecule `CN1CCN(C(=O)c2ccc(CN(c3ccccc3)S(=O)(=O)c3ccccc3)cc2)CC1`, the result was inactive. Under `Cc1ccc(S(=O)(=O)N[C@H](C(=O)OCC(=O)NC(=O)C2CCCCC2)C(C)C)cc1` stands “inactive”; under `CC(C)c1ccc(NC(=O)CN2C(=O)NC3(CCCCCCC3)C2=O)cc1`, “inactive”; under `CSc1ccccc1NC(=O)COC(=O)CCC(=O)c1ccc(F)cc1`, “inactive”. Under `CC(=O)OCCn1c2nc(=O)[nH]c(=O)c-2nc2cc(C)c(C)cc21` stands “inactive”; under `COc1cccc(NC(=O)N(C)C[C@H]2OCc3ccccc3-c3c(n(C)c4ccccc34)C(=O)N([C@H](C)CO)C[C@H]2C)c1`, “inactive”; under `O=C(c1[nH]ncc1-c1cccc(Br)c1)C1CO1` (stereo unspecified), “inactive”.

Turning to `CC(C)CCNC(=O)C(=O)Nc1ccc2c(c1)N(S(=O)(=O)c1cccs1)CCC2`, the molecule was called inactive.

On to `CCOC(=O)C1=CN(Cc2cccc(I)c2)S(=O)(=O)N(C)C1C` (stereo unspecified), for which the molecule was classed as inactive.

Take `CC(C)c1nc2oc3c(NCCO)ncnc3c2c2c1COC(C)(C)C2`: the result was inactive. Under `COc1ccc(-c2cnc3c(NC=O)cc(-c4ccccc4)cn23)cc1OC` stands “inactive”; under `COc1cc(-c2cnc3c(NC=O)cc(-c4cccc(C(F)(F)F)c4)cn23)cc(OC)c1OC`, “inactive”. With `O=CNc1cc(-c2ccc(C(=O)NC3CC3)cc2)cn2c(-c3ccccc3)cnc12`, the result was inactive. To `O=C(COC(=O)Cc1ccsc1)Nc1cccc(F)c1` belongs “inactive”; to `COc1ccccc1OCCNC(=O)CCNC(=O)c1ccccc1OC`, “inactive”; to `COc1cccc2cc(C(=O)NCCN3CCOCC3)c(=O)oc12`, “inactive”. On to `NS(=O)(=O)c1ccc(NC(=O)c2cccc3cc4ccccc4nc23)cc1`, for which the molecule was classed as inactive. In the case of `O=C1NC(Cc2ccc(O)cc2)c2nc3ccc(Br)cc3c(=O)n2-c2cc3ccccc3cc21` (stereo unspecified), the call was inactive. Regarding `COc1ccccc1S(=O)(=O)N1CC[C@@H]2[C@@H](CO)N(C)c3ccc(-c4ccc(F)cc4)cc3[C@@H]21`, the molecule was classed as inactive. Consider `COc1ccccc1Cc1c(-c2ccc(Cl)cc2)nc2ccc(Br)cn12`, for which the molecule was called inactive. Regarding `O=C(O)CCCCCCCCc1cn(Cc2ccc(C(=O)c3ccccc3)cc2)nn1`, the call was inactive. Under `CC1CCN(S(=O)(=O)N2CCCC(C(=O)NCc3ccccc3Cl)C2)CC1` (stereo unspecified) stands “inactive”; under `C[C@@](Cc1ccc(O)c(O)c1)(NN)C(=O)O`, “inactive”; under `Cc1ccc(Nc2nc(CSc3nnc(-c4cccnc4)n3-c3ccccc3F)cs2)cc1`, “inactive”. Under `COc1ccc(NC(=O)c2cc(C3CC3)on2)c(OC)c1` stands “inactive”; under `Cc1cc(C(=O)CCC(=O)NC(C)c2ccc(S(N)(=O)=O)cc2)c(C)s1` (stereo unspecified), “inactive”; under `Cc1c(Cl)cccc1NC(=O)C1CC(=O)N(C2CCCC2)C1` (stereo unspecified), “inactive”.

Turning to `COCCNC(=O)C1CCCN(C(=O)c2cc(-c3cccs3)oc2C)CC1` (stereo unspecified), the molecule was classed as inactive. For the molecule `O=C1NN(c2cccc(Br)c2)C(=O)/C1=C\c1ccc(O)cc1`, the result was inactive.

Consider `Cc1ccc(N2C(=O)c3cccc4c([N+](=O)[O-])ccc(c34)C2=O)c2cccnc12`, for which the outcome was inactive.

Consider `CCN1C(=O)c2cccc3c(S(=O)(=O)N(C(C)=O)c4ccc(OC(C)=O)cc4)ccc1c23`, for which the call was inactive. `O=C1c2cccc3c([N+](=O)[O-])ccc(c23)C(=O)N1Cc1cccnc1`: the call was inactive. Regarding `CCOc1ccc(NC(=O)c2ccc(NC(=O)CN3C(=O)C(=O)N(CC(C)C)C3=O)cc2)cc1`, the call was inactive. For the molecule `CC1C2CCC(C2)C1OC(=O)c1ccccc1C(=O)O` (stereo unspecified), the call was inactive. Under `CCCCn1nc(NC(=O)CC)c2cc3cc(OC)ccc3nc21` stands “inactive”; under `O=C1CCC(CCc2nc3ccccc3[nH]2)(c2ccccc2)C(=O)N1` (stereo unspecified), “inactive”; under `N#C/C(=C\c1ccccn1)c1nc2ccccc2s1`, “inactive”.

On to `O=C(C[C@@H]1C[C@H]2c3cc(NC(=O)CC4CC4)ccc3O[C@H]2[C@H](CO)O1)NCc1cccc(F)c1`, for which the molecule was called inactive. Under `COC(=O)C1(C)CCCC2(C)C3CCC(C(C)C)C(CO)C3C(CO)CC12` (stereo unspecified) stands “inactive”.
